From PubChem
ELG1 repair inh: inhibitors of ELG1-dependent DNA repair in HEK293T cells. Potency, µM (top dose mostly 46.1 µM), without a hit: at the highest dose activity change, negative = inhibition, actives largely listed as inhibitors. HEK293T ELG1-luciferase reporter, luminescence, 16 h; DNA damage induced by 5-fluorouridine. AID 504467. actives 2.3% (n = 330,000); further: potency means the concentration at half of the fitted maximal effect; on the % scale 0 is the no-effect control and ±100 the full control effect; nearly all actives have a fitted effect of over 55% in size
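Luminescence from the luciferase reporter, measured 30 min after ONE-Glo reagent at room temperature, was the read-out. Beforehand, 2,000 cells per well were exposed for 16 hr at 37 °C to 5-fluorouridine together with compound or vehicle.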
Nrf2 ARE act: activators of Nrf2 (ARE) signaling | AREc32 ARE-luciferase reporter (MCF7-derived line), luminescence, 24 h | Potency, µM (titrated, usually from 46.1 µM), inactives show at the highest dose activation, hits mostly activators | actives 0.31% (n = 410,000); further: potency means the concentration at half of the fitted maximal effect; % of control where 0% means no effect; nearly all actives have a fitted effect of over 65% in size
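ARE-driven firefly luciferase activity in AREc32 cells measured after a 24 hr compound exposure at 37 deg C, using Steady-Glo reagent and a 30 min room-temperature hold.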
BRCA1 expr up: BRCA1 expression activation | MCF7-BRCA1-FFLuc reporter, luminescence, 48 h; response scale: scaled: vehicle 0%, 10 µM genistein 100% | Potency, µM (top dose mostly 46.1 µM), for inactives: top-dose activation, usual class: activators | actives 1.1% (n = 380,000); further: potency means the concentration at half of the fitted maximal effect; nearly all actives have a fitted effect of over 80% in size
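MCF7-BRCA1-FFLuc, 2000 cells/well; 2 h attach, 37 °C/5% CO2; compound 48 h; luciferase substrate 15 min; luminescence end-point. Norm. to genistein 10 microM max activation and DMSO; concentration-response curves fitted.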
IL-2 act: IL-2 activation; IL-2 activation reporter assay, cell-based qHTS; stimulated with anti-CD3/CD4/CD28 beads; in transgenic mouse T cells; activation, % (series mostly up to about 46 µM); actives 0.065% (n = 360,000); in the data active means activation above about 50%; inconclusive means mostly about 30% to 49%; further: 0% is about no effect
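Readout: EGFP and DsRed signals by fluorescent plate cytometry. Unstimulated transgenic mouse T cells received compound 60 min before antibody-bead stimulation, then incubated 18 h at 37 degrees C.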
Numbers without * were called inactive; ? = inconclusive; · = not tested or not shown; ! = not confirmed by another sample; [ ] = remark or other dose. An excerpt weighted towards active compounds, which were near 3.1% of everything screened. Unless noted, the call rests on the fitted dose curve; in most records, active means well fitted curve in the direction sought with a large enough effect; inconclusive means small, poorly fitted or top-dose-only effect, or another doubt; inactive means no such curve, though single readings can be large; an effect the other way counts as inactive or inconclusive.

SMILES	ELG1 repair inh	Nrf2 ARE act	BRCA1 expr up	IL-2 act
COc1ccc(C(=O)Nc2cc(C(C)C)c(O)c(S(=O)(=O)c3ccc(OC)cc3)c2C)cc1	·	0.7%	5.62µM*	·
COc1ccc2c(CNCc3cccs3)c(C(=O)O)n(Cc3ccccc3C)c2c1	·	0.2%	·	·
Cc1ccc(/C=N/NC(=O)Nc2ccccc2)o1	?	3.4%	12.6µM*	-0.4
COc1cc(NC(=O)C2CCCN(S(=O)(=O)c3cccc4nsnc34)C2)cc(OC)c1 (stereo unspecified)	23.1µM*	0.2%	-13.0%	-1.0
C/C(=N/Nc1nc(-c2ccccc2)cc(-c2ccccc2)n1)c1ccc(N)cc1	8.2µM*	·	·	·
O=C(O)c1cccc2c1C(=O)c1ccccc1-2	-8.6%	1.8%	0.5%	-0.3
COC(=O)c1ccccc1NC(=O)CSc1nc2cccnc2n1C	-16.7%	-0.6%	-30.3%	-1.7
Cc1cc(C)cc(NC(=O)c2sc3nc(C)cc(C)c3c2N)c1	?	2.4%	3.98µM*	0.2
Cc1ccc2nc(NC(=O)C3CCN(S(=O)(=O)c4cccc5nsnc45)CC3)sc2c1	16.4µM*	-0.6%	-78.8%	-1.7
CCc1nc2ccc(C(=O)NCc3ccc(OC)cc3)cn2c1N(C)C(=O)Cc1ccccc1	·	0.4%[9.22 µM]	0.0%	-0.4
CCOc1ccc(NC(=O)c2ccc3snnc3c2)cc1	?	3.8%	7.94µM*!	0.6
CCOC(=O)N/N=C\c1ccc(OC/C=C/c2ccccc2)cc1	7.5%	-0.1%	8.91µM*	-2.9
O=C(CSc1nc2ccccc2c(=O)n1CCC(=O)N1CCCCC1)NCc1ccccc1	14.6µM*	0.1%	-23.9%	-1.3
COc1cccc(/C=C/C(=O)NCC2CCCCC2)c1	·	0.5%	53.3%	0.3
Cc1nnc(SCC(=O)NC(=O)Nc2ccc3c(c2)OCCO3)n1N	?	0.1%	10µM*	0.8
O=C(C1CCCN(S(=O)(=O)Cc2ccccc2)C1)N1CCc2ccccc21 (stereo unspecified)	25.9µM*	-0.3%	-29.2%	-1.8
COc1ccc(-c2csc3ncnc(N4CCN(c5cccc(C)c5C)CC4)c23)cc1	?	0.1%	-78.0%	0.7
c1cnc(SCCCOc2ccc3ccccc3c2)nc1	?	4.0%	11.2µM*	4.8
COc1ccccc1NC(=O)Cn1cnc2sc(C(=O)Nc3ccc(OC)c(OC)c3)c(C)c2c1=O	-8.8%	1.0%	-31.1%	0.3
CN(C)c1ccc(CNC(=O)c2ccccc2NC(=O)c2nsc3ccccc23)cc1	·	6.8%	·	·
O=c1[nH]c(/C=C/c2ccc(Br)cc2)nc2ccccc12	?	0.4%	?	-1.4
COC(=O)c1c(N(S(C)(=O)=O)S(C)(=O)=O)sc2c1CCN(c1ncc(C(F)(F)F)cc1Cl)C2	-4.0%	0.0%	-24.8%	0.7
COc1ccc(-c2cn[nH]c2-c2ccc(OCc3ccccc3)cc2O)cc1OC	13µM*	5.4%	-85.4%	-2.2
Fc1ccc(Nc2nc3nonc3nc2Nc2cccc(C(F)(F)F)c2)cc1	·	-4.5%	·	·
CCCS(=O)(=O)c1c(S(=O)(=O)CCC)c2cc(CC)ccn2c1C(=O)c1ccc(Cl)cc1	·	-0.9%	·	·
SMILES	ELG1 repair inh	Nrf2 ARE act	BRCA1 expr up	IL-2 act
CCOc1ccc(NC(=S)NC(=O)c2ccco2)cc1	?	0.3%	7.08µM*	-1.0
CCOC(=O)c1ccc2nc3c(cc2c1)CCS3	?	0.8%	10µM*	-4.8
Cc1cccc(NC(=O)Cc2c(F)cccc2Cl)n1	?	6.3%	?	-2.5
CCOC(=O)C1=C(O)/C(=C/c2cn(CC(=O)N3CCCC3)c3ccccc23)SC1=Nc1ccccc1	4.11µM*	0.7%	-15.4%	218.8*
Cc1ccc(-c2cnc3cccnn23)cc1F	·	9.1%	20.4%	-0.7
C=C(C)COc1ccc(-c2[nH]ncc2-c2ccc(OC)c(OC)c2)c(O)c1	20.6µM*	2.3%	-79.1%	-0.8
COCCn1cnc2c(c1=O)c1nc3ccccc3nc1n2/N=C/c1ccco1	-5.8%	-0.9%	4.4%	0.5
Cc1cc(C)c(NC(=O)CSc2nc3ccccc3nc2N2CCCCC2)c(C)c1	·	3.0%	·	·
Cc1ccc(N(C(=O)c2cc3ccccc3oc2=O)C2C=CS(=O)(=O)C2)cc1 (stereo unspecified)	5.3%	0.1%	0.3%	1.5
CCOC(=O)C1CCN(c2ncnc3c2nnn3C)CC1	·	-0.2%	·	·
COc1ccccc1NC(C)C(=O)c1c(C)[nH]c2ccccc12 (stereo unspecified)	·	·	13.1%	·
COc1cccc(NC(=O)c2sc3nc4n(c(=O)c3c2C)CCC4)c1	?	-0.3%	10µM*	-1.9
CC(C)OC(=O)c1ccc(NC(=O)c2ccccc2)cc1	?	5.4%	2.51µM*	-1.4
CC1=C(C(=O)Nc2ccc(C)cc2C)C(c2ccc(O)cc2)n2nnnc2N1 (stereo unspecified)	·	5.5%	-0.1%	·
Cc1cccc(Nc2nc(N)c([N+](=O)[O-])c(N3CCN(C)CC3)n2)c1	?	7.3%	5.9%	-0.2
COCCn1c(C)cc(O)c(C(c2ccccc2OC)N2CCN(c3ccccc3)CC2)c1=O (stereo unspecified)	·	-0.3%	·	·
CCOc1ccc(S(=O)(=O)/N=C(\N)c2ccccc2)cc1	23.1µM*	-0.4%	0.0%	-2.8
Cc1ccc(Cl)cc1Nc1nc2ccccc2c2nncn12	·	10.9%	·	·
CCCn1c2ccccc2c2nnc(SC(CC)C(=O)Nc3cc(C)on3)nc21 (stereo unspecified)	23.1µM*	4.1%	-43.0%	-0.3
Cc1ccc(NC(=O)Nc2ccc(Cl)cn2)cc1	?	8.8%	4.47µM*	2.6
Cc1nc(-c2ccc(S(=O)(=O)N(Cc3ccccc3)C(C)C)cc2)co1	·	0.8%	11.4%	·
Cc1cc(C(=O)COC(=O)c2ccc(O)cc2)c(C)n1Cc1ccco1	?	0.4%	2.82µM*	-2.5
CCOc1ccc(-c2nc(Cn3c(=O)cc(-c4ccccc4)c4c(C)nn(C)c43)c(C)o2)cc1	·	0.9%	·	·
COc1cccc(C(=O)Oc2c(CN3CCOCC3)cc(Cl)c3cccnc23)c1	18.4µM*	-0.7%	-93.4%	0.5
Cc1nc2ccc(S(=O)(=O)N(C)CC(=O)Nc3ccc(Br)c(C)c3)cc2s1	·	0.0%	·	·
CNC(=S)Nc1cc(OC)c(NC(=O)c2ccco2)cc1OC	8.0%	5.3%	-1.4%	0.4
Cc1cccc(CC(=O)NCC2CCCCC2)c1	29.9%	6.5%	10µM*	2.0
Clc1cccc(-n2ncc3c(NC4CCCCC4)ncnc32)c1	·	-0.7%	·	·
O=C(c1ccc(F)cc1)C1CCN(C(=S)Nc2ccc(F)cc2)CC1	10.3µM*	4.0%	-11.5%	0.5
Cc1ccc(CSCCNC(=O)CN(c2cccc(C)c2C)S(=O)(=O)c2ccccc2)cc1	·	4.1%	-15.9%	·
